Screening data from PubChem.
Rows were chosen to be rich in hits. Some 0.81% of all compounds tested hit in one or more screens of this group.
PTAP TSG101 blk – blocks PTAP/TSG101 interaction to inhibit HIV-1 budding. Q99816. AID 493005. 340,000 tested, under 10 active. Fluorescence polarization, FITC-PTAP peptide / Tsg101 binding. Potency, µM (top dose mostly 115 µM), inactives show at the top dose activity change, negative = inhibition, actives largely listed as inhibitors; active = well fitted inhibition curve with a large enough effect in the main read-out, with a control signal flat, not every such curve was filed as active; inconclusive = small, poorly fitted or top-dose-only effect, or effect the other way, or a change in a side signal; inactive = no such curve, though single readings can be large or run the other way; note: potency is the fitted concentration of half-maximal effect; % of control where 0% means no effect
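Fluorescence anisotropy tracks displacement of a FITC-tagged PTAP peptide (50 nM) from the Tsg101 binding domain (10 uM), following a 20 min room-temperature incubation at pH 7.5.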
TRHR enhancer-1 – TRH receptor (human) allosteric enhancement; enhancement, % at 2 µM; TRHR cells, fluo-8 calcium fluorescence, EC20 TRH enhancement; actives 0.66% (n = 360,000); P34981; in the data active = enhancement above about 30%; note: 0% is about no effect
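Enhancer read-out: after compound pinning and an initial kinetic agonist-mode read, an EC20 of TRH (10 nM final) was injected and fluo-8 calcium signal (Ex 480/Em 530) followed at 1 s/cycle for 100 cycles in TRHR-expressing cells.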
TRPML1 inh – blocks the human TRPML1 channel; Q9GZU1; TRPML1-inducible cells, Ca2+ dye fluorescence, FDSS; stronger effect = lower value; inhibition of EC80 agonist-evoked calcium signal; activity change, negative = inhibition, % (test concentration not listed); actives 0.02% (n = 390,000); AID 624415; in the data active = activity change below about -50%; inconclusive = between about -30% and that limit;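 note: stimulus is agonist 54-4 at its EC80 concentration; % is set by controls: 0 for no effect and ±100 for the full control effect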
Target sequence (Q9GZU1 whole entry, looked up): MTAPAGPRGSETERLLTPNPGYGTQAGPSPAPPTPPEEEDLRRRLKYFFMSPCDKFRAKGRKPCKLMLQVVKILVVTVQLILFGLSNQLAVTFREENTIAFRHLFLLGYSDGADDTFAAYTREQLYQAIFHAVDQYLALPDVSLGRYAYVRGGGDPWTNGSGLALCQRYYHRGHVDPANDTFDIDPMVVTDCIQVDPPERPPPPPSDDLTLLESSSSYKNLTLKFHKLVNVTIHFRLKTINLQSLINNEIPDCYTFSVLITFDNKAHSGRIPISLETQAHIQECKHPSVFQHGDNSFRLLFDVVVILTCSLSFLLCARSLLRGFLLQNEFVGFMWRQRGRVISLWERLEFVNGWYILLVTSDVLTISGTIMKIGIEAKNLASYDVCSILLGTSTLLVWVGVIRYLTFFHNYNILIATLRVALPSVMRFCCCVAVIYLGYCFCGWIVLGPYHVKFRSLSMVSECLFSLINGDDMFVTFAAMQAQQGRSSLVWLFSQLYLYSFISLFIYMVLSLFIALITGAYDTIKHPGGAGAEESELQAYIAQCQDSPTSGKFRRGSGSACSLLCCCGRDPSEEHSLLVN
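Calcium fluorescence in TRPML1-DL cells induced overnight with Tet: a 110 s read after compound pin addition, then a 110 s antagonist read after challenge with 54-4 at 4 uM final (EC80).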
TRPML1 ag – activates the human TRPML1 channel | TRPML1-expressing cells, Ca2+ dye fluorescence, FDSS | activation, % (concentration not given with the values) | actives 0.12% (n = 410,000) | AID 624414; in the data active = activation above about 50%; inconclusive = mostly about 30% to 49%; note: 0% is about no effect
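Tet-induced TRPML1-DL cells, 1,500 per well, cultured overnight, were loaded with a no-wash Ca2+ dye for 45–90 min. Calcium fluorescence was recorded on the FDSS for 110 s after compound addition, before the EC80 agonist (4 uM 54-4) was added.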
TRHR agonist-1 – activates the human TRH receptor | P34981 | actives 0.18% (n = 360,000) | AID 493084 | TRHR cells, calcium flux fluo-8, FDSS agonist mode | activation, % at 2 µM; in the data active = activation above about 30%; note: 0% is about no effect
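In this calcium-flux screen, cells bearing human TRHR are dye-loaded with fluo-8, baselined for 10 cycles, then exposed to library compounds; positive kinetic calcium responses during the agonist phase mark hits, with TRH as control.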
TRHR enhancer-2 – human TRH receptor allosteric enhancement confirmation. activity change, negative = inhibition, % at 46.1 µM. 970 tested, under 10 active. TRH receptor cell assay, enhancer confirmation qHTS. shares compounds with TRHR enhancer-1;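 note: compound effect scored on response to added TRH at EC20 of 10 nM; 0% is about no effect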
TRHR agonist-2 – confirmation of human TRH receptor agonists; shares compounds with TRHR enhancer-1; TRHR-expressing cells, agonist activation read-out; Potency, µM (highest dose often 46.1 µM), without a hit: at the top dose activation, usual class: activators; actives 8% (n = 970); AID 493078; note: potency is the fitted concentration of half-maximal effect; 0% is about no effect; nearly all actives have a fitted effect of over 75% in size
Numbers without * were called inactive. Unless noted, calls come from the whole dose curve; as a rule, active = well fitted curve in the direction sought with a large enough effect; inconclusive = small, poorly fitted or top-dose-only effect, or another doubt; inactive = no such curve, though single readings can be large; an effect the other way counts as inactive or inconclusive.

CCn1c2ccccc2c2cc(CNCCCN3CCOCC3)ccc21 was read as PTAP TSG101 blk -3.3%, TRHR enhancer-1 42.6*, TRPML1 inh 5.8, TRPML1 ag -0.5, TRHR agonist-1 -0.2, TRHR enhancer-2 14.3 and TRHR agonist-2 2.8%.
For CCCN1C=CC(=CC=C(C#N)C#N)C=C1 the results were PTAP TSG101 blk inconclusive, TRHR enhancer-1 -1.3, TRPML1 inh 5.8, TRPML1 ag 21.4, TRHR agonist-1 41.8*, TRHR enhancer-2 -1.3 and TRHR agonist-2 18.4µM*.
COc1ccccc1CNC(=O)C1CCCN(S(C)(=O)=O)C1 (configuration not stated) was read as PTAP TSG101 blk 1.1%, TRHR enhancer-1 -4.9, TRPML1 inh 1.4, TRPML1 ag 0.8 and TRHR agonist-1 0.4.
For CCOc1cc(C(=O)Nc2ccc(-c3nc4cc(C)ccc4o3)cc2)cc(OCC)c1OCC the results were TRHR enhancer-1 8.9, TRPML1 inh 5.3, TRPML1 ag 0.3 and TRHR agonist-1 1.1.
`COc1cc(/C=C(\C#N)c2ccccn2)ccc1OCc1ccccc1Cl` gave PTAP TSG101 blk 0.4%, TRHR enhancer-1 1.7, TRPML1 inh -9.2, TRPML1 ag 0.7 and TRHR agonist-1 1.6.
`Cc1ccc(N2CCN(C(=O)c3cc(C(=O)c4ccccc4C)c[nH]3)CC2)c(C)c1` gave PTAP TSG101 blk -4.3%, TRHR enhancer-1 86.4*, TRPML1 inh 2.7, TRPML1 ag 4.8, TRHR agonist-1 -1.0, TRHR enhancer-2 0.7 and TRHR agonist-2 -0.5%.
For COc1cc2ccccc2nn1 the results were PTAP TSG101 blk -5.8%, TRHR enhancer-1 3.5, TRPML1 inh 29.0, TRPML1 ag 1.0 and TRHR agonist-1 0.1.
Screening O=C(c1cnn(-c2cccc(F)c2)c1-n1cccc1)N1CCN(c2ccccc2F)CC1 returned TRHR enhancer-1 -0.3, TRPML1 inh -12.8, TRPML1 ag 70.6* and TRHR agonist-1 -0.4.
CCOC(=O)Cn1nc(C)cc1NC(=O)c1ccncc1 was read as PTAP TSG101 blk 1.5%, TRHR enhancer-1 34.1*, TRPML1 inh -11.7, TRPML1 ag 0.0 and TRHR agonist-1 0.5.
For CCCCCN1C=CC=C/C1=C\C=C(C#N)C#N the results were PTAP TSG101 blk 1.1%, TRHR enhancer-1 -1.7, TRPML1 inh -0.8, TRPML1 ag 14.1, TRHR agonist-1 30.6*, TRHR enhancer-2 -4.3 and TRHR agonist-2 20.6µM*.
Screening COc1ccc([N+](=O)[O-])cc1C(=O)C(=O)c1ccccc1 returned PTAP TSG101 blk -5.8%, TRHR enhancer-1 32.7*, TRPML1 inh 67.1, TRPML1 ag -0.2 and TRHR agonist-1 -0.7.
COc1cc(C(=O)NC2CCCCCCC2)cc(OC)c1OC was read as PTAP TSG101 blk 2.5%, TRPML1 inh 17.5 and TRPML1 ag 3.1.
For COc1ccc(CN2CCN(S(=O)(=O)c3ccc(C)cc3)CC2)cc1OC the results were PTAP TSG101 blk -1.6%, TRPML1 inh -11.7 and TRPML1 ag -0.7.
For CCn1c2ccccc2c2cc(/C=C3/C=Cc4ccccc43)ccc21 the results were TRPML1 ag -0.2.
`CCSc1cc(N2CCCC2)nc(-c2cccc(C)c2)n1` gave PTAP TSG101 blk -6.3%, TRHR enhancer-1 31.3*, TRPML1 inh -3.6, TRPML1 ag 1.3 and TRHR agonist-1 -1.4.
CCOCC(=O)Nc1ccc(C)c(Cl)c1 was read as PTAP TSG101 blk -11.1%, TRHR enhancer-1 62.4*, TRPML1 inh 3.0, TRPML1 ag 0.6, TRHR agonist-1 -0.6, TRHR enhancer-2 -6.5 and TRHR agonist-2 1.6%.
CCCc1ccc(OC(C)c2nc(-c3ccc(-n4cccc4)cc3)no2)cc1 (configuration not stated) was read as TRHR enhancer-1 35.9*, TRPML1 inh -21.8, TRPML1 ag 0.6 and TRHR agonist-1 2.9.
For CCn1c(C(=O)N2CCCC(C(=O)N3CCN(c4cc(C)ccc4C)CC3)C2)cc2sccc21 (configuration not stated) the results were TRHR enhancer-1 -1.4, TRPML1 inh -11.4, TRPML1 ag 64.9* and TRHR agonist-1 0.2.
`COc1ccc(-c2nc(C#N)c(NCc3ccccc3Cl)o2)cc1` gave PTAP TSG101 blk 1.0%, TRHR enhancer-1 8.9, TRPML1 inh 27.0, TRPML1 ag 0.4 and TRHR agonist-1 1.5.
CC(C)CC(=O)c1c[nH]c(C(=O)NCc2cccs2)c1 was read as PTAP TSG101 blk -6.4%, TRHR enhancer-1 44.0*, TRPML1 inh 52.7, TRPML1 ag -0.9, TRHR agonist-1 -0.7, TRHR enhancer-2 5.0 and TRHR agonist-2 0.3%.
For COc1ccccc1NS(=O)(=O)c1cccc(C(=O)N/N=C/c2c(C)nn(-c3ccccc3)c2N2CCCC2)c1 the results were PTAP TSG101 blk -2.7%, TRHR enhancer-1 1.3, TRPML1 inh -12.8, TRPML1 ag 1.1, TRHR agonist-1 26.5, TRHR enhancer-2 5.1 and TRHR agonist-2 -0.8%.
COc1cccc(/C=N/NC(=O)c2c(C)nc3ccc(Br)cn23)c1O was read as PTAP TSG101 blk -1.4%, TRHR enhancer-1 2.5, TRPML1 inh 31.8, TRPML1 ag 12.7, TRHR agonist-1 35.3*, TRHR enhancer-2 0.2 and TRHR agonist-2 inconclusive.
`COc1ccc(N(C(C)C(=O)N(C)Cc2ccccc2)S(C)(=O)=O)cc1` (configuration not stated) gave PTAP TSG101 blk -6.2%, TRHR enhancer-1 50.4*, TRHR agonist-1 0.1, TRHR enhancer-2 1.2 and TRHR agonist-2 -0.3%.
CC(=O)N1CCN(/[N+]([O-])=N/Oc2ccc([N+](=O)[O-])cc2[N+](=O)[O-])CC1 was read as TRPML1 inh 28.1 and TRPML1 ag 1.5.
`CSc1nc2ccc(S(=O)(=O)N3CCOCC3)cc2s1` gave PTAP TSG101 blk -5.6%, TRHR enhancer-1 -8.0, TRPML1 inh -12.6, TRPML1 ag -0.4 and TRHR agonist-1 0.1.
CCn1cnc2scc(-c3ccc(OC)cc3)c2c1=O was read as PTAP TSG101 blk -5.1%, TRHR enhancer-1 21.4, TRPML1 inh -11.3, TRPML1 ag 0.2 and TRHR agonist-1 -0.5.
`COc1ccc2[nH]c(CCc3nc4c(OC)c(OC)ccc4[nH]3)nc2c1OC` gave TRPML1 ag -0.9.
